The source made the active and inactive calls. The calls were made as follows: active = hit-call score of the fitted dose curve at least 0.9, where 1 is the maximum; inactive = score below 0.9.
Test: ATG_GLI_CIS: Attagene CIS-FACTORIAL HepG2 Assay for human Zinc Finger Protein GLI1 (AID 2282945)
Settings: HepG2, Attagene cis-factorial reporter mRNA, GLI element; actives raise or lower the signal
How it was run: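 Bidirectional curve fits relative to DMSO, using reporter mRNA levels from RT-PCR plus capillary electrophoresis. Cells were HepG2 transiently carrying cis-regulated reporter constructs, harvested 24 h after dosing.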

outcome, inactive:
CNC(=C[N+](=O)[O-])NCCSCc1csc(CN(C)C)n1
O=C1CCCCCCCCCCCCCC1
CCCC(=O)OC/C=C(\C)CCC=C(C)C
CCCCCCC(O)CCCCCCCCCCC(=O)OC (stereo not drawn)
COC(=O)c1ccccc1
O=C(O)/C=C/C(=O)O
O=S(=O)(O)c1cccc2ccccc12
C/C=C(\C)C(=O)OCC/C=C\CC
CC/C=C\CC/C=C/C(OCC)OCC
C=CCOCC(CC)(CO)COCC=C
CN1CCCC1
CCO[Si](CCCN)(OCC)OCC
CCCCCCC1CCC(=O)O1 (stereo not drawn)
O=[N+]([O-])c1ccccc1C(F)(F)F
CCC(=O)OCc1ccc(OC)cc1
CCc1cc(C(N)=S)ccn1
CCC(C)=NO
COc1cccc(OC)c1C(=O)O
C=C1CC[C@H]2C[C@@H]1C2(C)C
CCCCCC1CCCC(=O)O1 (stereo not drawn)
COC(=O)[C@]1(C)CCC[C@@]2(C)[C@H]1CC=C1C=C(C(C)C)CC[C@@H]12
Cc1cc2nc3c(=O)[nH]c(=O)nc-3n(C[C@H](O)[C@H](O)[C@H](O)CO)c2cc1C
Cc1cc(-n2nc3ccc(Cl)cc3n2)c(O)c(C(C)(C)C)c1
O=C(OCc1ccccc1)c1ccccc1
CCCCCCC1CCCC(=O)O1 (stereo not drawn)
c1ccc(CNc2ncnc3nc[nH]c23)cc1
NC(=O)c1ccc(N)cc1
CC(=O)Nc1c(I)c(NC(C)=O)c(I)c(C(=O)O)c1I

Reference: PubChem BioAssay (EPA / NIEHS)
